# Rows were chosen to be rich in hits. Some 7.4% of all compounds tested hit in one or more screens of this group.
# MITF inhib = inhibitors of MITF | 37,000 tested, 0.28% active | TRPM1 promoter luciferase, luminescence, 24 h | inhibition, % (concentration not given with the values); in the data active means inhibition above about 85%; inconclusive means no clear call, values can overlap the other calls; inactive means below about 68%;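 further: human melanocyte line stably carrying TRPM1 promoter luciferase reporter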
# NOMO-1 viab = STK33 inhibitor candidate reducing NOMO-1 cell viability; NOMO-1 AML viability, CellTiter-Glo luminescence, 72 h; inhibition, % (test concentration not listed); 37,000 tested, 7.5% active; in the data active means inhibition above about 80%; inconclusive means no clear call, values can overlap the other calls
# Shh pathway inh = Sonic Hedgehog pathway inhibition. Shh-LIGHT2 Gli-luciferase reporter, 30 h. inhibition, % (concentration not given with the values). 22,000 tested, 2.1% active;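 active means mean inhibition across valid replicates above about 65%, limit read from the data; inconclusive means mean under the limit, yet half or more replicates past it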;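 further: pathway switched on by Shh-conditioned medium diluted 1 in 25 in low serum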
# PD-1 reversal = reversal of PD-1 mediated T-cell inhibition; 29,000 tested, under 10 active; primary human CD4 T cells, PD-L1 beads, CellTiter-Glo 96 h; AID 2316; activation, % (concentration not given with the values); call rule not given here;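 further: 0% = median vehicle wells and 100% = positive control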
# YB-1 expression = YB-1 expression inhibition | U2OS, qRT-PCR YB-1 vs CDIP delta delta Cp, 16 h; active compounds read high; zero = DMSO, each unit about twofold | delta delta Cp (YB-1 minus CDIP) (test concentration not listed) | 30,000 tested, 0.37% active | AID 434959;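 active means delta delta Cp rounded down to an integer at or above 3, about 3 SD of DMSO wells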;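 further: higher means less YB-1 transcript or more CDIP transcript relative to DMSO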
# The depositor's hits bear a star; u = inconclusive; x = no result shown.
SMILES,MITF inhib,NOMO-1 viab,Shh pathway inh,PD-1 reversal,YB-1 expression
Cc1noc(C)c1S(=O)(=O)Nc1cccc2c1O[C@@H](CN(C)Cc1ccc(C(=O)O)cc1)[C@@H](C)CN([C@@H](C)CO)C2=O,-3.5,25.4,-31.8,0.3,-0.203
C[C@H]1CN([C@@H](C)CO)C(=O)c2cccc(NS(=O)(=O)c3ccc(Cl)cc3)c2O[C@@H]1CN(C)C,-3.1,-2.3,-41.7,x,0.16
C[C@@H]1CN([C@@H](C)CO)C(=O)c2cc(N(C)C)ccc2O[C@@H]1CN(C)Cc1ccc(Cl)c(Cl)c1,-0.7,47.5,18.8,-2.5,-0.467
COc1cccc2cc(-c3nnc(SCC(=O)Nc4ccc5ccccc5c4)n3C)oc12,-0.3,17.2,x,1.0,x
C[C@@H]1CN([C@@H](C)CO)C(=O)c2cccc(NC(=O)c3ccc(-c4nccs4)cc3)c2O[C@@H]1CN(C)Cc1ccc(Cl)c(Cl)c1,20.4,51.6,19.7,-2.6,0.0712
C[C@H]1CN([C@@H](C)CO)C(=O)c2cccc(N(C)C)c2O[C@@H]1CN(C)Cc1ccc(Cl)c(Cl)c1,-4.8,44.7,3.4,-1.8,-0.071
C[C@@H]1CN([C@@H](C)CO)C(=O)Cc2cc(NC(=O)Nc3ccc(C(F)(F)F)cc3)ccc2O[C@@H]1CN(C)C(=O)Nc1ccc2c(c1)OCO2,54.7,124.6*,82.6*,x,0.0516
C[C@H]1CN([C@@H](C)CO)C(=O)c2cccc(NC(=O)Nc3ccc(C(F)(F)F)cc3)c2O[C@H]1CN(C)S(=O)(=O)c1ccc(Cl)cc1,-3.1,60.2,104.9*,x,0.036
C[C@@H]1CCCCO[C@@H](CN(C)Cc2ccc3c(c2)OCO3)[C@@H](C)CN([C@H](C)CO)C(=O)c2cc(N(C)C)ccc2O1,-11.0,4.9,-16.1,x,0.102
COc1ccc(CN(CCN(C)C)c2ccccn2)cc1,6.7,26.1,-32.9,x,0.56
Cn1c(-c2ccc(Cl)cc2)cs/c1=N\C(=S)NCCc1ccccc1,3.7,19.1,91.1*,0.2,-0.483
Cc1c(Br)c([N+](=O)[O-])nn1CC(=O)NCc1ccccn1,-3.0,22.9,x,x,x
Nc1ncnc2c1ncn2C1OC(CO)[C@H](O)[C@@H]1S (some centres undefined),-0.7,-8.5,-7.7,0.0,0.243
COc1ccc(NC(=O)Nc2ccc3c(c2)C(=O)N([C@H](C)CO)C[C@@H](C)[C@H](CN(C)Cc2ccc(-c4ccccc4)cc2)O3)cc1,1.1,119.2*,26.9,-2.7,-0.097
COc1ccc(S(=O)(=O)N(C)CC(=O)O)cc1Cl,-8.9,-10.9,x,1.5,x
CC(=O)OCOC(=O)CN(CC(=O)OCOC(C)=O)c1ccccc1OCCOc1ccccc1N(CC(=O)OCOC(C)=O)CC(=O)OCOC(C)=O,10.8,112.7*,17.5,x,0.47
C[C@H](CO)N1C[C@H](C)[C@@H](CN(C)Cc2ccc3c(c2)OCO3)Oc2ccc(NC(=O)CCCN(C)C)cc2C1=O,-3.8,-2.3,-13.4,0.8,-0.4
C[C@@H]1CN([C@@H](C)CO)C(=O)c2cccc(NC(=O)C3CCCCC3)c2O[C@H]1CN(C)S(=O)(=O)c1cccs1,3.9,-2.7,12.3,-0.5,-0.179
CC(O)(C(=O)Nc1ccc(S(=O)(=O)c2ccccc2)cc1)C(F)(F)F (centres undefined),-5.1,37.6,-69.0,x,-0.0794
C=CC(C)(C)[C@@]12CC(=O)C(=O)N3/C(=C/c4cnc[nH]4)C(=O)N[C@]31N(OC)c1ccccc12,28.9,117.9*,-17.4,0.2,0.32
COc1nnc(-c2ccc(N3CCOCC3)c(NS(=O)(=O)c3ccc(Cl)cc3)c2)c2ccccc12,10.1,10.5,x,0.3,x
C[C@H](CO)N1C[C@H](C)[C@H](CN(C)S(=O)(=O)c2ccc(Cl)cc2)Oc2ccc(NC(=O)Nc3ccc(C(F)(F)F)cc3)cc2CC1=O,50.0,133.6*,72.4*,-5.4,0.634
C[C@H](CO)N1C[C@H](C)[C@H](CN(C)Cc2ccccc2C(=O)O)OCc2cn(nn2)CCCC1=O,x,x,x,x,-0.688
C[C@H](CO)N1C[C@H](C)[C@@H](CN(C)Cc2ccc(-c3ccccc3)cc2)Oc2c(NC(=O)C3CC3)cccc2C1=O,36.9,89.1*,30.7,x,0.725
Fc1ccc(N(Cc2nc3ccccc3[nH]2)Cc2nc3ccccc3[nH]2)cc1,2.1,99.7*,x,x,x
SMILES,MITF inhib,NOMO-1 viab,Shh pathway inh,PD-1 reversal,YB-1 expression
C[C@@H]1CN([C@H](C)CO)C(=O)c2cc(NS(=O)(=O)c3ccc(Cl)cc3)ccc2O[C@@H]1CN(C)Cc1ccc(C(=O)Nc2ccccc2N)cc1,14.9,109.0*,x,-1.2,-0.0126
COc1ccc(CN(C)C[C@@H]2Oc3c(NC(=O)Nc4cccc5ccccc45)cccc3C(=O)N([C@H](C)CO)C[C@@H]2C)cc1,12.4,34.3,-15.8,0.8,-0.0435
COCCNC(=O)c1ccccc1NC(=O)c1ccccc1OC,2.7,-2.9,x,2.5,x
COC(=O)COc1cccc(NC(=O)c2ccc(C)cc2)c1,7.2,115.8*,x,x,x
O=C(COc1cccc(NC(=O)c2ccc(Cl)cc2)c1)c1ccccc1,28.7,25.4,x,x,x
C[C@@H]1CCCCO[C@H](CN(C)C(=O)c2ccccc2)[C@@H](C)CN([C@H](C)CO)C(=O)c2cc(NS(=O)(=O)c3ccccc3)ccc2O1,-6.6,-18.8,-24.3,1.3,0.0437
C[C@H](CO)N1C[C@H](C)[C@H](CN(C)S(=O)(=O)c2ccc(Cl)cc2)Oc2c(NC(=O)Nc3ccc(C(F)(F)F)cc3)cccc2C1=O,9.7,53.1,99.8*,-3.1,0.0114
Cc1ccc(OC(=O)N(C)C[C@@H]2OCc3cn(nn3)CCCC(=O)N([C@@H](C)CO)C[C@@H]2C)cc1,x,x,x,x,0.125
C[C@H](CO)N1C[C@H](C)[C@@H](CN(C)Cc2ccc(Cl)c(Cl)c2)Oc2c(NC(=O)Nc3ccc4c(c3)OCO4)cccc2C1=O,-8.2,81.6*,-25.5,x,-0.587
CC(C)CC1NC(=O)C(CC(C)C)N(O[C@@H]2O[C@H](COC(=O)CCC(=O)O)[C@@H](O)[C@H](O)[C@H]2O)C1=O (some centres undefined),50.0,118.5*,74.1*,-6.1,4.91*
C[C@@H]1CN([C@@H](C)CO)C(=O)c2cccc(N(C)C)c2O[C@@H]1CN(C)Cc1ccc2c(c1)OCO2,-4.3,6.3,-13.9,0.5,11.6*
Cc1noc(C)c1S(=O)(=O)Nc1ccc2c(c1)C(=O)N([C@@H](C)CO)C[C@H](C)[C@@H](CN(C)Cc1ccc(C(=O)Nc3ccccc3N)cc1)O2,3.4,8.2,x,-1.3,0.252
C[C@H](CO)N1C[C@H](C)[C@@H](CN(C)S(=O)(=O)c2ccccc2)Oc2c(NC(=O)Nc3ccc(C(F)(F)F)cc3)cccc2C1=O,-3.2,34.3,-15.7,-0.1,-0.69
Cc1cccc(NC(=O)Cn2cnc3sc(-c4ccccc4)cc3c2=O)c1,-9.4,12.9,x,1.5,x

# High-throughput results from PubChem BioAssay.
